An excerpt weighted towards active compounds, which were near 8% of everything screened.
MARV entry inh = inhibitors of Marburg virus binding or cell entry; 300,000 tested, 1.8% active; Marburg virus pseudotyped entry inhibition, cell reporter; AID 540276; Potency, µM (top dose mostly 37.8 µM), most hits filed as inhibitors; calls by dose curve; tested in HEK293 cells
SARS PLP yeast = inhibitors of SARS-CoV papain-like protease in yeast | S. cerevisiae expressing SARS-CoV PLpro, growth rescue | Potency, µM (top dose mostly 32.9 µM), usual class: activators | 330,000 tested, 0.19% active | AID 485353; calls by dose curve; further: nearly all actives have a fitted effect of over 55% in size
Lassa entry inh = inhibitors of Lassa virus binding or cell entry. Lassa virus pseudotype entry inhibition, cell reporter. Potency, µM (top dose mostly 37.9 µM), hits mostly inhibitors. 300,000 tested, 1.2% active. AID 540256; calls by dose curve; tested in HEK293 cells; further: nearly all actives have a fitted effect of over 50% in size
HCMV inh = inhibitors of human cytomegalovirus; HFF cells, HCMV-luciferase reporter, 72 h; active compounds read low; 410,000 tested, 4.5% active; activity change, negative = inhibition, % at 57.5 µM; in the data active means activity change below about -60%; inconclusive means no clear call, values can overlap the other calls; inactive means above about -39%
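Compounds were evaluated in HFFs infected with an HCMV luciferase reporter virus (MOI 1 PFU/cell). Luciferase in lysates collected 72 h post infection served as the replication measure.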
FMDV antiviral = blocks foot and mouth disease virus. FMDV antiviral cell-based qHTS. Potency, µM (highest dose often 57.9 µM), actives largely listed as inhibitors. 410,000 tested, 1.2% active. AID 1159524; calls by dose curve; tested in HEK293T cells; further: read-out not given here; nearly all actives have a fitted effect of over 45% in size
HCV inh = inhibitors of hepatitis C virus infection | Huh7.5.1 HCVcc-Cre infection, luciferase reporter, 44 h | Potency, µM (titrated, usually from 41.8 µM), usual class: inhibitors | 340,000 tested, 3.4% active | AID 651820; active means well fitted inhibition curve with a large enough effect; inconclusive means small, poorly fitted or top-dose-only effect, or another doubt; inactive means no such curve, though single readings can be large or run the other way
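Cells (1,000/well) were plated 4 h before compound, then infected with HCVcc-Cre virus (~0.5 moi). After 44 h further culture, infection was read as luciferase luminescence following a 15 min substrate incubation at room temperature.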
Hits are given with their value; i = inactive; ? = inconclusive; nt = no result shown; ! = repeats disagree.

SMILES	MARV entry inh	SARS PLP yeast	Lassa entry inh	HCMV inh	FMDV antiviral	HCV inh
O=C(Nc1ccc(C(=O)OCc2cc(=O)n3nc(C4CC4)sc3n2)cc1)c1ccccc1	nt	nt	i	i	?	nt
O=C(C1=C(O)CCCC1)N1CCOCC1	i	nt	nt	nt	nt	nt
CC1CC(=O)N(CC(=O)Nc2ccc(Br)cc2)c2ccccc2S1(=O)=O (stereo not given)	nt	?	nt	-64	i	i
Cc1cccc(-c2noc(-c3ccc4c(c3)OCO4)n2)c1	?	i	?	i	i	i
CC1CCCCN1CCCNC(=O)Cn1ncc2c3ccccc3n(Cc3ccccc3F)c2c1=O (stereo not given)	i	nt	i	-74.5	i	nt
O=C(Cn1c(=O)c2sccc2n(Cc2cccc([N+](=O)[O-])c2)c1=O)NCCc1ccccc1	?	i	i	i	i	?
Cc1noc(C)c1S(=O)(=O)N1CCCC(C(=O)Nc2ccc(C(C)C)cc2)C1 (stereo not given)	?	nt	i	i	i	nt
CC(C)c1ccc(Nc2ncc3c(n2)CCN(C(=O)Nc2ccc(F)c(Cl)c2)C3)cc1	nt	nt	nt	-75	?	nt
Cc1ccccc1CN1Cc2cnnn2-c2ccccc2C1C#N (stereo not given)	nt	nt	nt	-98.5	12.6µM	?
COc1ccc(OCCSc2nc3ccccc3n2CC(=O)O)cc1	?	i	i	i	i	i
CC1CCCCN1C(=O)CSc1nc(-c2ccccc2)no1 (stereo not given)	nt	nt	i	i	i	nt
CC(Sc1nc(N(C)C)nc(N2CCOCC2)n1)C(=O)Nc1ccccc1 (stereo not given)	i	i	i	i	i	?
O=C(O)c1ccc(N/N=C/c2ccc(OC(=O)c3cccc(Cl)c3)cc2)cc1	nt	i	nt	-64	20µM	i
CC(=O)CCSc1ncnc2sc(-c3ccccc3)cc12	?	i	i	-111.7	i	i
O=C(/C=C/c1ccccc1Cl)Nc1nc(-c2cccs2)ns1	i	nt	?	i	i	nt
CCOC(=O)c1cc(-c2ccc(F)cc2)n(CCC(=O)Nc2nc3ccc(OC)cc3s2)c1C	nt	nt	i	i	?	nt
CC(C)c1c(C(=O)NCc2cccnc2)cnn1-c1nccc(-c2cccs2)n1	nt	nt	nt	nt	i	nt
COc1ccc(-c2ccc3[nH]c4c(c3c2)CCN2C[C@@H]([C@H](C)O)[C@@H](N(C)C(=O)Nc3cc(Cl)cc(Cl)c3)C[C@@H]42)cc1	nt	nt	nt	i	i	nt
O=C(Nc1ccc(C(=O)N2CCCCC2)cc1)C1CCCCC1	i	i	i	i	i	i
CSc1cc(-c2ccncc2)nc(-c2ccc(Cl)cc2)c1	4.5µM	i	i	nt	i	?
COc1cccc(N2CCN(c3ncnc4c3c(-c3ccccc3)cn4-c3ccc(C)cc3)CC2)c1	nt	nt	i	-63	i	nt
Cc1ccc(C)c(Cn2c(=O)n(CCCC(=O)NCc3ccc4c(c3)OCO4)c(=O)c3sccc32)c1	?	nt	i	i	i	nt
COC(=O)CC=C[C@@H](C)[C@@H](C=NOC[C@@H](O)COCc1ccco1)OC	i	nt	nt	nt	nt	nt
O=C(CSc1c2c(nc3cc(Cl)ccc13)CCCC2)NCCCN1CCOCC1	nt	i	nt	i	?	?
Cc1cccc(NC(=S)N=Nc2c(O)n(C)c3ccc(S(=O)(=O)N4CCOCC4)cc23)c1	?	i	?	i	i	1.6µM!
SMILES	MARV entry inh	SARS PLP yeast	Lassa entry inh	HCMV inh	FMDV antiviral	HCV inh
COC(=O)c1ccc2c(=O)n(Cc3ccco3)c(SCC(=O)Nc3ccccc3Cl)nc2c1	i	i	i	i	i	?
Cc1ccc(-c2csc(NC(=O)COc3ccc(N(C)S(=O)(=O)c4ccc(C)cc4)cc3)n2)cc1	?	i	i	?	i	7.9µM
COc1ccc2c(c1)c1c(c(=O)n(-c3cc(Cl)ccc3C)c(=O)n1Cc1ccc(F)cc1)n2C	nt	nt	i	i	i	nt
O=C1N=NC(c2ccccc2)c2ccccc21 (stereo not given)	i	nt	nt	nt	nt	nt
Cn1cccc1/C=N/NC(=O)Cc1ccccc1	i	i	i	i	i	i
CCS(=O)(=O)N1CCC(n2c(C(F)(F)F)nc3cccnc32)CC1	nt	nt	i	i	i	nt
CC(C)C/C(=N/O)c1cn(C)c2ccccc12	?	i	1.12µM	i	i	i
COc1ccc(-c2sc3ccccc3c2C#CCCO)cc1	nt	i	nt	i	i	?
COc1ccc(OCCN2CCN(C(=O)c3ccc(OC)c(OC)c3)CC2)cc1	?	i	?	i	?	8.91µM
COc1ccc(NC(=O)CCCc2nc(-c3ccco3)no2)c(OC)c1	i	nt	i	i	i	nt
CN1CCCC1CCNC1C2CC3CC(C2)CC1C3 (stereo not given)	13µM	i	i	i	i	nt
COc1cc(=O)n2c(c1C(=O)NCc1nonc1C)CCN(C(=O)c1cccc(C)c1C)CC2	nt	nt	nt	nt	i	nt
Cc1ccc(-c2c[n+](CC(=O)c3ccc(Br)cc3)c3n2CCCCC3)cc1	10µM	i	?	-88	?	i
O=C(CCn1nc(-c2ccccc2)c2ccccc2c1=O)NN1CCOCC1	?	i	i	-70.4	i	i
O=C(Nc1ccccc1)N1CCCN(c2ccc(C(F)(F)F)cn2)CC1	nt	i	nt	-65.9	?	11.2µM
CCN(Cc1ccncc1)C(=O)c1cc(COc2ccc(C)c(C)c2)on1	?	i	i	-74.1	i	?
Cc1ccc(CNCc2c(C(=O)O)n(Cc3ccc(C)cc3)c3cc(C)ccc23)cc1	nt	nt	?	-107	i	nt
CCCCC(CC)CNC(=O)c1ccc(Cn2c(=O)[nH]c3cc(OC)c(OC)cc3c2=O)cc1 (stereo not given)	i	nt	?	i	i	nt
Clc1ccc2nc(-c3ccncc3)cc(-c3ccccc3)c2c1	i	i	i	i	?	i
O=C(O)CCc1cc(I)c(O)c(I)c1	nt	nt	nt	nt	i	nt
COc1ccc(NC(=O)NC(C)c2c(-n3cccc3)sc3c2CCN(C)C3)c(OC)c1 (stereo not given)	nt	nt	i	i	i	nt
O=C(C1CCCN(c2ncnc3c2nc2n3CCCCC2)C1)N1CCN(c2ccc(F)cc2)CC1 (stereo not given)	?	i	?	i	?	11µM
Clc1ccc(OCCN2CCCCC2)cc1Cl	?	i	i	i	i	i
COCCCNC(=O)c1sc2nc(C)c(C(=O)Nc3ccc(C)cc3C)c(-c3ccc(Br)cc3)c2c1N	?	nt	i	i	i	nt
CCC(C)NS(=O)(=O)c1ccc(S(=O)(=O)N2CC=C(c3ccc(F)cc3)CC2)cc1 (stereo not given)	?	i	i	-72.8	?	?
COc1ccccc1NC(=O)COC(=O)c1cc([N+](=O)[O-])ccc1N1CCCC1	nt	i	nt	i	?	13µM
CCC(C)(C)NC(=O)CSc1nc(Cc2ccccc2)nc2ccccc12	?	i	i	-71.6	i	i
Cc1ccc(NC(=S)NCCc2ccc(F)cc2)c(C)c1	?	?	i	?	i	i
O=c1[nH]cnc2c1sc1nc3c(c(-c4ccc(Cl)cc4)c12)CCC3	?	i	i	?	?	i
Cc1cc(NC(=O)CCC(=O)NNC(=O)c2ccc(C(C)(C)C)cc2)no1	?	i	i	-74.8	i	i
